# Assay results reported in the supplement of paper PMC10338343.
# ± gives the standard deviation. Over roughly 3,000 sequences, “pre-steady-state target cleavage rate” has its median near 0.0079; the highest 2% begin near 0.2. What follows is part of a selection rich in the highest values, with near analogues and random picks from the rest.
# System: MILI (PIWIL2) piRISC loaded with piRNA #2 (26 nt)
# Assay: pre-steady-state target cleavage rate (min^-1); MIWI and MILI are mouse PIWI proteins and EfPiwi is from a freshwater sponge; tags in brackets are library labels; higher = faster piRNA-guided slicing of the target
# Settings: guide: piRNA #2 5'p-UUAGGUAACCCAGUAGAUCCAGAGGA; auxiliary factor: 500 nM mouse GTSF1
# Description: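 Cleave-'n-Seq: a library of target RNAs (target site embedded in constant flanks, ACAGCATTCCGCGTTAGTGATATCCG... 5' flank; DNA-blocked outside the site) at 0.1 nM was incubated with 1 nM active mouse MILI or MIWI piRISC (synthetic 5'-monophosphorylated piRNA guide) with or without 500 nM mouse GTSF1 at 33 °C for 1 min to 16 h. Uncleaved targets were sequenced and normalised to non-target controls, and the pooled three trials were fitted to a burst-and-steady-state model to give the pre-steady-state cleavage rate (min^-1; k3 is constrained to at most 1e-4). Sequence is the target site only; target names encode pairing extent (gX:gY) and contiguous / 1-mismatch / 2-mismatch / bulge geometry. Fits with R² ≤ 0 are excluded.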
row,Sequence,pre-steady-state target cleavage rate
1,CUUAACCUCUGGAACUUCUGGGUUACCUAA,0.103 ± 0.028
2,CUUAAGGACUCGAUCUACUGGGUUACCUAA,0.0128 ± 0.0065
3,CUUAUCGUCAGGAUCUACUGGGUUACCUAA,0.03 ± 0.012
4,CUUAACCUCUGGAUCUACUGGGUUACCUUA,0.111 ± 0.026
5,CUUAACCUCUGGAUCUCCUGGGUUACCUAA,0.213 ± 0.084
6,CUUAUCCUCUGGUUCUUCUGGGUUACCUAA,0.338 ± 0.088
7,CUUAUCCUCUGGAUCUACUGGGUUACCUGA,0.838 ± 0.37
8,CUUAAGCUCAGGAUCUACUGCGUUACCUAA,0.0105 ± 0.0058
9,CUUAAGGUCUGGACUCUACUGGGUUACCUAA,0.0367 ± 0.014
10,CUUAAGGUCAGGAUCUACUGGGUUACCUUA,0.0166 ± 0.0094
11,CUUAAGCUCUGGAUCUACUGGGUUUCCUAA,0.107 ± 0.025
12,CUUAAGGAGUGGAUCUAGUGGGUUACCUAA,0.0231 ± 0.0069
13,CUUAUCCUCAGCAUCUACUGGGUUACCUAA,0.271 ± 0.06
14,CUUAAGCUCUCCUUCUACUGGGUUACCUAA,0.0472 ± 0.016
15,CUUAACCUCUCGGAUCUACUGGGUUACCUAA,0.0634 ± 0.017
16,CUUAACCUCUGGAUCUACUGGGUUACCUAA [g2:g25:cont:t1A],0.101 ± 0.02
17,CUUAUCCUCUGGAUCUUCUGGGUUUCCUAA,0.258 ± 0.088
18,CUUAAGGAAUGGAUCUACUGGGUUACCUAA,0.0666 ± 0.015
19,CUUAACCACUGGAUCAACUGGGUUACCUAA,0.0515 ± 0.014
20,CUUAUCCUCUGGAACUACUGGGUUACGUAA,0.197 ± 0.068
21,CUUAAGGAGUAGGAUCUACUGGGUUACCUAA,0.00494 ± 0.0041
22,CUUAACCUCUGGUCUACUGGGUUACCUAA,0.333 ± 0.11
23,CUUAAGGACUGGAUCUACUGGGUUACCUAA [g2:g22:cont:t1A],0.0428 ± 0.02
24,CUUAUCCUCUGGUUGUACUGGGUUACCUAA,0.151 ± 0.031
25,CUUAACCUCUGGAUCUUCUGGGUUACCUAA,0.0795 ± 0.017
26,CUUAAGGAGAGGAUCUACAGGGUUACCUUA,0.0102 ± 0.0051
27,CUUAAGCUCUGGAUGUAGUGGGUUACCUAA,0.061 ± 0.011

row,Sequence,pre-steady-state target cleavage rate
1,CUUAACCUCUGGAUCUACUGGGUUUCCUUA,0.225 ± 0.066
2,CUUAACCUCUGCAUCUACUGGGUUUCCUAA,0.14 ± 0.059
3,CUUAUCCUCUGGAUCUAGUGGGUUUCCUAA,0.055 ± 0.016
4,CUUAACCUCUGCAUCUACUGGGUUACCUAA,0.185 ± 0.036
5,CUUAUCCUCUGGAUCUACUGGGUGACCUAA,0.0696 ± 0.014
6,CUUAUCCUCUCCUUCUACUGGGUUACCUAA,0.106 ± 0.023
7,CUUAACCUCUGGAACUACUGGGUAACCUAA,0.06 ± 0.024
8,CUUAUCCUCUCGUUCUACUGGGUUACCUAA,0.136 ± 0.021
9,CUUAUCCUCUGGAACUACUGGGUUACCUUA,0.266 ± 0.073
10,CUUAAGCCCUGGAUCUACUGGGUUACCUAA,0.202 ± 0.041
11,CUUAACCUCUGGAUCUACUGGGUUAACCUAA,0.115 ± 0.024
12,CUUAAGCUCUGGUUCUACUGGGUUACCUUA,0.126 ± 0.036
13,CUUAAGGUCUGGAUCUACUGGGAAACCUAA,0.0107 ± 0.0055
14,CUUAUCCUCUGGUUCUACUGGGUUACCUUA,1.12 ± 0.39
15,CUUAACCUCUGGAUCUACUGGGAUACCUUA,0.0634 ± 0.023
16,CUUAAGCUCUGGAUCUACUGGGUUUCGUAA,0.0193 ± 0.0086
17,CUUAAGCACUGGUUCUACUGGGUUACCUAA,0.199 ± 0.043
18,CUUAAGGUCUGGGUCUACUGGGUUACCUAA,0.0913 ± 0.015
19,CUUAACCUCUGGACCUACUGGGUUACCUAA,0.0796 ± 0.023
20,CUUAUCCUCUGGAUCUACUGGGUUACCUAC [g2:g26:cont:t1C],0.105 ± 0.014
21,CUUAUGCUCUGGAUCUACUGGGUAACCUAA,0.0539 ± 0.012
22,CUUAAGCUCUGCAUCUACUGGGUUACCUAA,0.0767 ± 0.016
23,CUUAUCCUCUGCAUCUACUGGGAUACCUAA,0.0522 ± 0.025
24,CUUAUCCUCUGGUUCUACUGGGUAACCUAA,0.268 ± 0.097
25,CUUAUCCUCUGGAUCUACUGGAUUACCUAA,0.0307 ± 0.0083
26,CUUAACCUCUGGUUCUACUGGGUUUCCUAA,1.67 ± 0.98
27,CUUAAGCUCUGGAUCUACUGGGUUAGCUAA,0.094 ± 0.018

row,Sequence,pre-steady-state target cleavage rate
1,CUUAAGCUCUGGAUCAACUGGGUUACCUUA,0.0336 ± 0.011
2,CUUAAGGAGACCUAGUACUUGGUUACCUAA,< 0.0001
3,CUUAACCUCUGGUUCUACUGGGUUACGUAA,0.12 ± 0.043
4,CUUAAGGUCUGGCAUCUACUGGGUUACCUAA,0.211 ± 0.069
5,CUUAAGCUCUGGCUCUACUGGGUUACCUAA,0.163 ± 0.034
6,CUUAUCCUCUGCUUCUACUGGGUUACCUAA,0.157 ± 0.026
7,CUUAUCCUCUGGAUCUAUUGGGUUACCUAA,0.139 ± 0.036
8,CUUAUCCUCUGGAUCAACUGGGUUACCUAA,0.0659 ± 0.012
9,CUUAAGCACUCGAUCUACUGGGUUACCUAA,0.417 ± 0.15
10,CUUAAGCUCAGGAUCUACUGGGUUUCCUAA,0.0265 ± 0.01
11,CUUAACCUCUGGAACUACUGGGUUACCUAA,0.133 ± 0.03
12,CUUAAGGUCUGCAUCUACUGGGUUACCAAA,0.0157 ± 0.0062
13,CUUAAGCUGUGGUUCUACUGGGUUACCUAA,0.0437 ± 0.014
14,CUUAACCUCUGGAUCUACUGGGUUACCUAAA,0.0972 ± 0.022
15,CUUAACCUCUGGAUCUACUGGGUUACCAUAA,0.13 ± 0.03
16,CUUAAGCUCUGGAUCUACUGGGUUUGCUAA,0.144 ± 0.031
17,CUUAAGGAGACCUAGUACGGGUUACCUAA,< 0.0001
18,CUUAAGCUCUGGAUCUAAUGGGUUACCUAA,0.0186 ± 0.0042
19,CUUAACCUCUGGACUCUACUGGGUUACCUAA,0.0674 ± 0.018
20,CUUAACCUCUGGGUCUACUGGGUUACCUAA,0.169 ± 0.029
21,CUUAACCUCUGGUAGUACUGGGUUACCUAA,0.078 ± 0.025
22,CUUAAGCUCUCGAUCUACUGGGUUACCUAA,0.113 ± 0.019
23,CUUAACCUCUGGAGUCUACUGGGUUACCUAA,0.135 ± 0.031
24,CUUAAGCUCUGGAUCCACUGGGUUACCUAA,0.0284 ± 0.0092
25,CUUAUCCUCUGGAACUACUGGGUUACCAAA,0.13 ± 0.044
